Records with an inconclusive call do not appear. Active and inactive are the calls of the source. The calls were made as follows: active = hit-call score of the fitted dose curve at least 0.9, where 1 is the maximum; inconclusive = response in the unintended direction; inactive = score below 0.9.
Key:
[1] = TOX21_p53_BLA_p2_viability: Viability Assessment in the Tox21 HCT-116 p53 Agonism Beta-lactamase Assay, Phase 2 (AID 2283591);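 also: compound exposure lasted 16 h at 37 °C; actives lower the ATP signal meaning cytotoxicity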
Summary of the method: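 HCT116 p53-bla cells, 4000/well, dosed after 5 h plating (217-fold dilution of DMSO stocks) and incubated 16 h at 37C. Viability taken as cellular ATP by CellTiter-Glo luminescence after 30 min RT; signal loss marks cytotoxicity.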

[2] = target: Cellular tumor antigen p53 (Homo sapiens) (UniProt P04637); assay: TOX21_p53_BLA_p2_ratio: Tox21 HCT-116 p53 Agonism Beta-lactamase Assay, Ratio, Phase 2 (AID 2283592)
Chain of Cellular tumor antigen p53 (Homo sapiens) (P04637 whole entry, looked up): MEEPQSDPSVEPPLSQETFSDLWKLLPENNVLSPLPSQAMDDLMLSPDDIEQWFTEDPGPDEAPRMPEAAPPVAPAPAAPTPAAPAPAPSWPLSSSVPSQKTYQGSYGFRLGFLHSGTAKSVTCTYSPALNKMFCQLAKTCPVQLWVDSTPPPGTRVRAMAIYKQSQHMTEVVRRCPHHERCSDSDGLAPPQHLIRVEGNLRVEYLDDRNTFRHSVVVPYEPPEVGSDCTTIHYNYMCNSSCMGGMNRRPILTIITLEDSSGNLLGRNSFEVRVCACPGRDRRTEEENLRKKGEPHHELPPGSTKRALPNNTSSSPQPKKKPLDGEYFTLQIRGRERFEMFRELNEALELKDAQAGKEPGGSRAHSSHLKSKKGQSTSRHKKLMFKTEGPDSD
Summary of the method: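 Gain-of-signal p53 agonism was scored from the beta-lactamase FRET ratio (460/530 nm, 405 nm excitation) in HCT116 cells treated 16 h at 37C, 5% CO2, with DMSO serving as negative control and baseline.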

[3] = TOX21_p53_BLA_p3_viability: Viability Assessment in the Tox21 HCT-116 p53 Agonism Beta-lactamase Assay, Phase 3 (AID 2283593);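 also: cells exposed to compound for 16 h before reading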
Summary of the method: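 HCT116 cells, 4000/well, dosed 5 h after plating by pin transfer (217-fold dilution from DMSO stock) and incubated 16 h at 37C, 5% CO2. Viability read as ATP luminescence with CellTiter-Glo after 30 min at room temperature.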

[4] = TOX21_p53_BLA_p4_viability: Viability Assessment in the Tox21 HCT-116 p53 Agonism Beta-lactamase Assay, Phase 4 (AID 2283597);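 also: hits lower the luminescence signal meaning cytotoxicity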
Summary of the method: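 Following a 16 h exposure at 37C, the treated HCT116 wells were first read for the FRET ratio. They were then lysed with CellTiter-Glo, and ATP luminescence was recorded after 30 min at room temperature.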

[5] = TOX21_p53_BLA_p5_viability: Viability Assessment in the Tox21 HCT-116 p53 Agonism Beta-lactamase Assay, Phase 5 (AID 2283600)
Summary of the method: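 After the 460/530 nm beta-lactamase measurement, the wells received an ATP-detection luciferase reagent; signal was read 30 min later at RT. Compound treatment lasted 16 h on cells pre-incubated 5 h post-seeding.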

[6] = target: Cellular tumor antigen p53 (Homo sapiens) (UniProt P04637); assay: TOX21_p53_BLA_p5_ratio: Tox21 HCT-116 p53 Agonism Beta-lactamase Assay, Ratio, Phase 5 (AID 2283599)
Summary of the method: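 HCT-116 p53-bla cells (4000/well) plated 5 h, dosed with compound (217-fold DMSO dilution) for 16 h at 37 C; CCF4-AM substrate 2 h at room temperature. Activity is the 460/530 nm emission ratio (405 nm excitation), fitted in gain-of-signal direction versus DMSO.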

[7] = target: Cellular tumor antigen p53 (Homo sapiens) (UniProt P04637); assay: TOX21_p53_BLA_p4_ratio: Tox21 HCT-116 p53 Agonism Beta-lactamase Assay, Ratio, Phase 4 (AID 2283601)
Summary of the method: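 HCT-116 p53 beta-lactamase reporter cells (4000/well) preincubated 5 h, then compound (217-fold dilution of DMSO stock) for 16 h at 37C. CCF4-AM substrate added 2 h at room temperature; 460/530 nm emission ratio fitted upward versus DMSO.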

[8] = target: Cellular tumor antigen p53 (Homo sapiens) (UniProt P04637); assay: TOX21_p53_BLA_p3_ratio: Tox21 HCT-116 p53 Agonism Beta-lactamase Assay, Ratio, Phase 3 (AID 2283596)
Summary of the method: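 HCT116 p53-bla cells (4000/well) given compound in DMSO (217-fold dilution) after 5 h, incubated 16 h at 37C. CCF4-AM substrate 2 h at room temperature; 460/530 nm emission ratio, gain fitted against DMSO.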

[9] = target: Thyroid hormone receptor alpha (Rattus norvegicus) + Thyroid hormone receptor beta (Rattus norvegicus) (UniProt P18113+P63059); assay: TOX21_TR_LUC_GH3_Antagonist_Followup: Tox21 GH3 Thyroid Hormone Receptor Antagonism Luciferase Follow-Up Assay (AID 2283942)
Summary of the method: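 Antagonist mode: GH3 cells seeded 1,500/well, compounds at 15 concentrations (92 uM to 5nM final) plus T3 at 1.0 nM final, 24 h at 37C. Luciferase read with ONE-Glo after 30 min at room temperature.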

THRA (gene 7067) = THRA (gene 7067) (UniProt P10827); assay: TOX21_TRA_COA_Antagonist_Followup_ratio: Tox21 Thyroid Hormone Receptor alpha Antagonism through Coactivator Recruitment Follow-Up Assay, Ratio (AID 2283953)
Chain of THRA (gene 7067) (P10827 whole entry, looked up, the tested form may be a part): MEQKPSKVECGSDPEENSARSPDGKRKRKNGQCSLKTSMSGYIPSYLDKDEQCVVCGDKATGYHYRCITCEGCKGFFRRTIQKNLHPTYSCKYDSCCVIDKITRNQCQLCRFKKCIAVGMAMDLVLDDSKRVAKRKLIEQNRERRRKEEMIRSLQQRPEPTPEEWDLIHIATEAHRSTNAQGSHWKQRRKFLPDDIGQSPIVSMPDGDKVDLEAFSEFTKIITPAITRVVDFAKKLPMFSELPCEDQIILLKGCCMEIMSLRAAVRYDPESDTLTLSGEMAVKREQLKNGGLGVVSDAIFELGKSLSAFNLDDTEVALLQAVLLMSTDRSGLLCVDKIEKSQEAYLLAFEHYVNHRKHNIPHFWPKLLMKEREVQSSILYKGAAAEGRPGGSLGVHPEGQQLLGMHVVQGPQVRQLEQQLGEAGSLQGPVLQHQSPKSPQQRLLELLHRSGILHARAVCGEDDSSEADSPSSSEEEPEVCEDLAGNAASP
Summary of the method: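 520:495 nm emission ratio (excitation 340 nm) reports fluorescein-SRC-2 peptide recruitment to GST-TRα LBD by TR-FRET with Tb anti-GST antibody. Values were normalized to DMSO (0%) and T3 control wells (100%); loss of signal indicated antagonism.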

THRB (gene 7068) = THRB (gene 7068) (UniProt P10828); assay: TOX21_TRB_BLA_Antagonist_Followup_ratio: Tox21 Thyroid Hormone Receptor beta Antagonism Beta-lactamase (BLA) Follow-Up Assay, Ratio (AID 2283958)
Chain of THRB (gene 7068) (P10828 whole entry, looked up, the tested form may be a part): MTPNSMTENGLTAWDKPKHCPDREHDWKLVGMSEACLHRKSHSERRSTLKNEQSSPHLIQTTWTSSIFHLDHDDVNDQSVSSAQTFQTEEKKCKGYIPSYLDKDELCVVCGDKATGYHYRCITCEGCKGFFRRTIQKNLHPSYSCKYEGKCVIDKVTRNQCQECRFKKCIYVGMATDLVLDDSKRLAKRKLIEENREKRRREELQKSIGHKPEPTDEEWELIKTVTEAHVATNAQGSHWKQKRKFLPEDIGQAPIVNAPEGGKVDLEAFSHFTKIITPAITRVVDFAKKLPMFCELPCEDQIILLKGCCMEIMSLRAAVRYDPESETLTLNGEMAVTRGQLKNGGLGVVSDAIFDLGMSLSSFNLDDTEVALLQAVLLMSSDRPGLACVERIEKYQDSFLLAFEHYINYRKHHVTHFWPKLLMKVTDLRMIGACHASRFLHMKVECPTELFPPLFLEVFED
Summary of the method: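 HEK293T cells with a GAL4-TRb LBD fusion and UAS-bla reporter, 3,000 cells/well in phenol red-free DMEM with 2% charcoal-stripped FBS. Exposed 18 h at 37C to 11 concentrations in triplicate; CCF4 460:530 nm ratio after 2 h, DMSO-referenced.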

[10] = target: Retinoic acid receptor RXR-alpha (Homo sapiens) (UniProt P19793); assay: TOX21_TR_RXR_BLA_Antagonist_Followup_ratio: Tox21 Thyroid Hormone Receptor beta Retinoid X Receptor alpha (RXRa) Antagonism Beta-lactamase (BLA) Follow-Up Assay, Ratio (AID 2283972)
Chain of Retinoic acid receptor RXR-alpha (Homo sapiens) (P19793 whole entry, looked up): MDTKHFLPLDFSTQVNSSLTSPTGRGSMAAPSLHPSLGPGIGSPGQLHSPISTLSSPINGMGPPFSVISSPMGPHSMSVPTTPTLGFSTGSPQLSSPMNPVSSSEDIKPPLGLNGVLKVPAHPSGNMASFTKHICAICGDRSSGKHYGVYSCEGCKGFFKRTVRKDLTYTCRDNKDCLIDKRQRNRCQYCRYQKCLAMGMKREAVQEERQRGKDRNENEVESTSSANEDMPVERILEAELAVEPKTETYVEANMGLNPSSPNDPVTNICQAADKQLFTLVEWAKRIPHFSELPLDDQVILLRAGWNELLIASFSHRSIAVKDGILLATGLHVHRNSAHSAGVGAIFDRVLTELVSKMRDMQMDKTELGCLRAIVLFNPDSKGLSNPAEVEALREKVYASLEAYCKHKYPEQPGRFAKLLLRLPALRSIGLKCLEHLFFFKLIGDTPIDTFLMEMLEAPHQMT
Summary of the method: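 After 5 h attachment at 37C, HEK293T RXRa-bla cells (2,500/well, 2% charcoal-stripped FBS, no phenol red) received compounds at 11 concentrations in triplicate for 16 h. Beta-lactamase read as 460:530 nm ratio after 2 h RT substrate loading.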

[11] = TOX21_TR_RXR_BLA_Antagonist_Followup_viability: Viability Assessment in the Tox21 Thyroid Hormone Receptor beta Retinoid X Receptor alpha (RXRa) Antagonism Beta-lactamase (BLA) Follow-Up Assay (AID 2283979)
Summary of the method: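 RXRa-bla HEK293T cells (2,500/well, phenol red-free DMEM, 2% charcoal-stripped FBS) were attached 5 h, then exposed to compounds at 11 concentrations in triplicate for 16 h at 37C. Viability measured by CellTiter-Glo ATP luminescence, bidirectional fitting versus DMSO.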

Measured: AC50

CN1C[C@H](CNC(=O)OCc2ccccc2)C[C@@H]2c3cccc4c3c(cn4C)C[C@H]21
active: [4] 38.7 µM
inactive: [1] | [2] | [3] | [5]

CC(C)(C)NCC(O)c1cc(Cl)c(N)c(C(F)(F)F)c1 (stereo unspecified)
inactive: [1] | [2] | [3] | [4] | [6] | [5] | [7]

CCC(=O)O[C@](Cc1ccccc1)(c1ccccc1)[C@H](C)CN(C)C
inactive: [1] | [2] | [3] | [4] | [6] | [7]

O=C(N[C@@H]1N=C(c2ccccc2F)c2cccc3c2N(CC3)C1=O)c1cc2ccccc2[nH]1
active: [7] 26.6 µM
not listed: [4] | [6]
inactive: all other assays above

CCCC[P+](CC)(CCCC)CCCC (tested in a mixture with another compound)
inactive: [1] | [2] | [3] | [4] | [6] | [5] | [7]

Clc1c(Cl)c(Cl)c(Cl)c(Cl)c1Cl
inactive: [1] | [2] | [3] | [4] | [5] | [7]

C=CCC1(C(C)CCC)C(=O)N=C(S)NC1=O (stereo unspecified)
inactive: [1] | [2] | [3] | [8] | [7]

CC(=O)OCC(=O)[C@H]1CC[C@H]2[C@@H]3CC[C@H]4C[C@H](O)CC[C@]4(C)[C@H]3C(=O)C[C@]12C
inactive: [1] | [2] | [3] | [4] | [6] | [5] | [7]

CCOP(=S)(OCC)Oc1cc(-c2ccccc2)on1
inactive: [1] | [2] | [3] | [4]

COc1cc(CC(C)N)c(OC)cc1Br (stereo unspecified)
inactive: [1] | [2] | [3] | [4] | [6] | [5] | [7]

CCCCCCC#N
inactive: [1] | [2] | [3] | [4] | [6] | [5] | [7]

Cc1nc2ccccc2c(=O)n1-c1ccccc1Cl
inactive: [1] | [2] | [3] | [4] | [5]

BrCC(Br)C1CCC(Br)C(Br)C1 (stereo unspecified)
inactive: [1] | [2] | [3] | [4] | [6] | [5] | [7]

O=C(NCc1cccnc1)Nc1ccc([N+](=O)[O-])cc1
inactive: [1] | [2] | [3] | [4] | [6] | [5] | [7]
